Screening results (PubChem BioAssay)
FLuc counter – counter-screen for miR-21 project: firefly luciferase inhibitors or activators; AID 588342; purified FLuc, Km substrates, luminescence inhibition; Potency, µM (doses to about 57.5 µM), for the others: at the highest dose activity change, negative = inhibition, most hits filed as inhibitors; P08659; actives 6.9% (n = 360,000);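 further: plate controls were vehicle for no effect and reference inhibitor for full effect; nearly all actives have a fitted effect of over 55% in size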
Target sequence (P08659 whole entry, looked up): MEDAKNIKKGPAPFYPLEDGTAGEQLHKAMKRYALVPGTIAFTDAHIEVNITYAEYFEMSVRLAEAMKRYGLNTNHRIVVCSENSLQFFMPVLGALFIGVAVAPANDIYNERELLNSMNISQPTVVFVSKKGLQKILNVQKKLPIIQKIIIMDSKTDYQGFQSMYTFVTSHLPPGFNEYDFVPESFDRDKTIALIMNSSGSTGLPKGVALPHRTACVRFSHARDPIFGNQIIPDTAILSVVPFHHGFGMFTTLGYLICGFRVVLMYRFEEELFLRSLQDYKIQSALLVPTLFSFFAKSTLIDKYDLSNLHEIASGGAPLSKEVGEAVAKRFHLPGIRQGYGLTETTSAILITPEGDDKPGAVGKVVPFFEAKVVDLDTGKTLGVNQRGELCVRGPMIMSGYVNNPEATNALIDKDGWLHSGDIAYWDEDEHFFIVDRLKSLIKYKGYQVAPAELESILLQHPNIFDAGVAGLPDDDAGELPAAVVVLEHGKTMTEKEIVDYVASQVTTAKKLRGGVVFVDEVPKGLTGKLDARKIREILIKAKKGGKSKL
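Biochemical qHTS of compounds, final roughly 60 µM downward over six points, against 10 nM purified firefly luciferase using Km concentrations of substrates (10 uM D-luciferin, 10 uM ATP) in Tris acetate pH 7.5 buffer; luminescence output.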
NPC1 promoter act – activates the NPC1 promoter | AID 485313 | Potency, µM (titrated, usually from 9.22 µM), for the others: at the top dose activation, actives largely listed as activators | Huh7 NPC1 promoter luciferase reporter, 24 h | actives 2.4% (n = 320,000); further: % of control where 0% means no effect; nearly all actives have a fitted effect of over 60% in size
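NPC1 promoter–luciferase Huh7 cells; 24 h compound; luminescence.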
Rab9 prom act – activators of Rab9 promoter | Huh7 Rab9 promoter-luciferase reporter, luminescence, 24 h | Potency, µM (series often up to 9.22 µM), without a hit: at the highest dose activation, negative = inhibition, usual class: activators | actives 2.8% (n = 320,000) | AID 485297; further: % of control where 0% means no effect; nearly all actives have a fitted effect of over 60% in size
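Measured in stably transfected Huh7 cells bearing a Rab9 promoter–luciferase construct: 24 h compound treatment at 37 °C, followed by luminescence detection.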
ELG1 genotox – genotoxicity induction in ELG1-luciferase HEK293T cells; HEK293T ELG1-luciferase reporter, luminescence, 16 h; actives 1.3% (n = 330,000); Potency, µM (series often up to 46 µM), for inactives: at the highest dose activity change, positive = activation, hits mostly activators; further: % of control where 0% means no effect; nearly all actives have a fitted effect of over 60% in size
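Step 1: seed 2,000 HEK293T ELG1-luciferase cells per well. Step 2: add compound or DMSO, incubate 16 hr at 37 °C. Step 3: ONE-Glo, 30 min at room temperature, read luminescence.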
p53 reactivation – restores transcriptional activity of mutant p53; H1299 p53-A138V BP100-luciferase reporter, luminescence, 24 h; Potency, µM (top dose mostly 92.2 µM), without a hit: at the highest dose activity change, positive = activation, usual class: activators; actives 0.063% (n = 320,000); further: % of control where 0% means no effect; nearly all actives have a fitted effect of over 45% in size
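H1299 (p53-null), stable ts p53-A138V + BP100-Luc; 1000 cells/well, Opti-MEM/10% FBS; cpd 4 pt, 1:5; 24 h, 37 deg C, 5% CO2; detection reagent 10 min RT; luminescence.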
SMN2 splice up – SMN2 splice variant enhancement | HEK293 SMN2-luciferase splicing reporter, luminescence, 30-36 h | Potency, µM (series often up to 46.1 µM), for the others: at the highest dose activity change, positive = activation, usual class: activators | actives 2.8% (n = 210,000) | AID 1458; further: % of control where 0% means no effect; nearly all actives have a fitted effect of over 55% in size
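HEK293 cells carry an SMN2 […]–luciferase reporter in which exon 7 inclusion puts luciferase in frame. Cells were plated 10-12 h before compound addition, then incubated 30-36 h at 37C. ONE-Glo luminescence was read; sodium butyrate at 4.5 mM final served as control.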
* = called active by the depositor. Most compounds without a hit are left out; they make up all but 7.4% or so of the library. The call rests on the fitted dose curve; in most records, active means well fitted curve in the direction sought with a large enough effect; inconclusive means small, poorly fitted or top-dose-only effect, or another doubt; inactive means no such curve, though single readings can be large; an effect the other way counts as inactive or inconclusive. Potency means the concentration at half of the fitted maximal effect.

Screening CCN(CC)S(=O)(=O)c1cc(C(=O)NC2CCCCC2)ccc1C returned FLuc counter 7.57µM*, NPC1 promoter act 2.82µM*, Rab9 prom act 3.98µM*, ELG1 genotox inconclusive, p53 reactivation inconclusive and SMN2 splice up inconclusive.
`CN(C)c1ccc(/C=C2\C(=O)Nc3ccccc32)cc1` gave NPC1 promoter act 1.46µM*, Rab9 prom act 3.66µM* and SMN2 splice up 3.16µM*.
For NC(=O)Nc1ccc2c(c1)OCCO2 the results were FLuc counter 21.3µM*, NPC1 promoter act 19.2%, Rab9 prom act 29.7%, ELG1 genotox inconclusive, p53 reactivation 15.2% and SMN2 splice up 17.2%.
`CSc1sccc1/C=C(/C#N)C(=O)c1ccco1` gave FLuc counter 15.1µM*, NPC1 promoter act 18.6%, Rab9 prom act 12.4%, ELG1 genotox 7.7% and p53 reactivation 1.2%.
`Cc1cccc(NC(=O)c2cc(-c3cc(C)c(C)cc3O)n[nH]2)c1` gave FLuc counter inconclusive, NPC1 promoter act 0.891µM*, Rab9 prom act 0.562µM*, ELG1 genotox inconclusive and p53 reactivation 9.1%.
O=C1[C@@H](Oc2ccccc2)[C@@H](c2cnc3ccccc3c2)N1c1ccccc1 was read as ELG1 genotox -11.6% and p53 reactivation 4.2%.
Screening CC(=O)c1ccc(OCc2cc(C(=O)N3CC[C@@H]4CCCC[C@H]4C3)no2)cc1 returned FLuc counter 9.53µM*, NPC1 promoter act 2.51µM*, Rab9 prom act 2µM*, ELG1 genotox inconclusive and p53 reactivation inconclusive.
Cn1c(=O)[nH]c(=O)c2c1nc(SCCC(=O)O)n2Cc1cccc(Br)c1 was read as FLuc counter 2.6%, NPC1 promoter act -3.0%, Rab9 prom act 2.0%, ELG1 genotox 2.3% and p53 reactivation -34.4%.
O=C(Nc1c(-c2ccccc2)nc2ccccn12)c1cccs1 was read as FLuc counter -4.3%, NPC1 promoter act -0.8%, Rab9 prom act 1.6%, ELG1 genotox 4.0%, p53 reactivation -5.2% and SMN2 splice up -11.8%.
Screening Cc1nnc2ccc(-c3cccc(NS(=O)(=O)c4cc(F)ccc4F)c3)nn12 returned FLuc counter 0.1%, NPC1 promoter act -13.0%, Rab9 prom act 0.7%, ELG1 genotox 2.0% and p53 reactivation -5.5%.
Screening CC(=O)Oc1cccc(/C=C2\Sc3ccccc3C2=O)c1 returned FLuc counter 1.69µM*, NPC1 promoter act 0.3%, Rab9 prom act -3.3%, ELG1 genotox -2.3% and p53 reactivation 2.8%.
CCOC(=O)c1cc(C)sc1NC(=O)CN1CCN(C(=O)C2CCCO2)CC1 (centres undefined) was read as FLuc counter 0.5%, NPC1 promoter act -3.0%, Rab9 prom act 5.8%, ELG1 genotox -9.8% and p53 reactivation -2.9%.
For Cc1cc(C2=NNC(=NCCc3ccccc3)SC2)c(C)n1-c1c(C)n(C)n(-c2ccccc2)c1=O the results were FLuc counter -5.5%, NPC1 promoter act -3.6%, Rab9 prom act 1.9%, ELG1 genotox -5.4% and p53 reactivation -2.1%.
Screening O=C(CSc1ncn[nH]1)Nc1ccc(OCc2ccccc2)cc1 returned FLuc counter 16.9µM*, NPC1 promoter act 29.0%, Rab9 prom act inconclusive, ELG1 genotox inconclusive, p53 reactivation -1.0% and SMN2 splice up inconclusive.
For COCCCn1c(SCC(=O)N2CC(=O)Nc3ccccc32)nnc1-c1ccoc1C the results were FLuc counter 0.5%, NPC1 promoter act -2.6%, Rab9 prom act 4.7%, ELG1 genotox -0.7%, p53 reactivation 0.6% and SMN2 splice up -13.4%.
Cn1cccc1C(=O)OCC(=O)Nc1ccc2c(c1)OCCO2 was read as ELG1 genotox 1.03µM* and p53 reactivation inconclusive.
For CN(C(=O)CSc1nnc(-c2ccco2)o1)C1CCCCC1 the results were FLuc counter -16.4%, NPC1 promoter act 26.4%, Rab9 prom act inconclusive, ELG1 genotox inconclusive, p53 reactivation inconclusive and SMN2 splice up 14.2%.
For CN(C)S(=O)(=O)c1cccc(NC(=O)Cc2ccc(-c3ccccc3)cc2)c1 the results were FLuc counter -2.9%, NPC1 promoter act 0.7%, Rab9 prom act 0.2%, ELG1 genotox -16.2% and p53 reactivation -4.3%.
`COc1ccc(/C(N)=N/OC(=O)c2ccco2)cc1` gave FLuc counter 0.953µM*, NPC1 promoter act 0.501µM*, Rab9 prom act 0.355µM*, ELG1 genotox 0.461µM*, p53 reactivation -8.4% and SMN2 splice up 6.31µM*.
Screening CN1CCN(CCOc2ccc(-c3ccccc3)cc2)CC1 returned FLuc counter inconclusive, NPC1 promoter act 2.7%, Rab9 prom act 0.0% and ELG1 genotox 21.1%.
Screening CCCCCCC#Cc1ccc2c(c1)COc1c3ccccc3nn1-2 returned FLuc counter inconclusive, NPC1 promoter act 0.794µM*, Rab9 prom act 0.891µM*, ELG1 genotox 16.9% and p53 reactivation 9.8%.
`Cc1cccc(OCCCC(=O)Nc2nccs2)c1C` gave FLuc counter -0.7%, NPC1 promoter act -1.0%, Rab9 prom act -10.4%, ELG1 genotox -1.5% and p53 reactivation -1.8%.
Screening Oc1csc(Cc2nc(-c3ccc(-c4ccccc4)cc3)cs2)n1 returned FLuc counter inconclusive, NPC1 promoter act inconclusive, Rab9 prom act inconclusive, ELG1 genotox 11.2%, p53 reactivation 11.4% and SMN2 splice up 3.8%.
`O=C(N=Nc1c(O)[nH]c2ccccc12)c1ccc2c(c1)OCO2` gave FLuc counter 0.601µM*, NPC1 promoter act 2.24µM*, Rab9 prom act 0.562µM*, ELG1 genotox inconclusive, p53 reactivation 17.9% and SMN2 splice up 11.2µM*.
For CCc1ccccc1NC(=O)CC(NCc1ccccc1)C(=O)O (centres undefined) the results were FLuc counter 1.2%, NPC1 promoter act -1.7%, Rab9 prom act -0.9%, ELG1 genotox 0.8% and p53 reactivation 3.4%.
NS(=O)(=O)c1ccc(N/C=C\C(=O)c2ccc3ccccc3c2)cc1 was read as FLuc counter 2.5%, NPC1 promoter act 7.3%, Rab9 prom act 3.5%, ELG1 genotox 3.7%, p53 reactivation 2.0% and SMN2 splice up 0.6%.
`CC(CN1CCOCC1)OC(=O)COc1ccc(F)cc1` (centres undefined) gave FLuc counter -1.4%, NPC1 promoter act -1.5%, Rab9 prom act -8.8%, ELG1 genotox 0.5%, p53 reactivation inconclusive and SMN2 splice up -2.2%.
For Cc1ccc(NC(=O)COc2ccc(Br)cc2CO)cc1S(=O)(=O)N1CCOCC1 the results were ELG1 genotox -11.6% and p53 reactivation -9.5%.
`CCOC(=O)Cc1csc(NC(=O)/C=C\c2ccccc2Cl)n1` gave FLuc counter 1.51µM*, NPC1 promoter act 27.4%, Rab9 prom act inconclusive, ELG1 genotox 7.9% and p53 reactivation 4.1%.
For O=C(CNC(=O)c1ccc2c(c1)S(=O)(=O)N=C1CCCCCN12)Nc1ccc(F)c(F)c1 the results were FLuc counter 0.8%, NPC1 promoter act -2.4%, Rab9 prom act -1.9%, ELG1 genotox 12.0% and p53 reactivation -1.1%.
